In PubChem BioAssay (NCATS):
Inconclusive results are not listed. Entries that show only a call come without a potency. Activity calls are given as the source filed them. The call rests on the fitted dose curve; in most records, active means well fitted inhibition curve with a large enough effect; inconclusive means small, poorly fitted or top-dose-only effect; inactive means flat fitted curve, though single readings scatter. Peptide text beside a SMILES is read from it.

What follows are molecules tested on JCK (assay: qHTS profiling for inhibitors of Plasmodium falciparum proliferation (AID 504749; further: nearly all actives have a fitted effect of over 60% in size)). Details: P. falciparum in erythrocytes, SYBR Green DNA, 72 h; series mostly up to 12.8 µM.
In short: (§1)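 Quantitative HTS: compounds pinned into medium, infected erythrocytes added (0.3% parasitemia, 2.5% hematocrit), 72 h culture at 37 C under 5% CO2. Saponin/Triton lysis with SYBR Green I, overnight RT, then fluorescence read.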
Potency means the concentration at half of the fitted maximal effect.

Row | SMILES | Potency
1 | CCC(C)C(=O)OC1CCC=C2C=CC(C)C(CCC3CC(O)CC(=O)O3)[C@@H]21 (some centres not stated) | inactive
2 | C[C@]1(c2ccccc2)OC(C(=O)O)=CC1=O | inactive
3 | OCC1OC([S-])[C@H](O)C(O)C1O.[Au+] (some centres not stated) | inactive
4 | COC(=O)N/N=C/C1=C[N+](=O)c2ccccc2[N+]1=O | inactive
5 | CN1CC(=O)N=C1N | inactive
6 | CNC1CC(N)[C@H](O)[C@@H](O[C@@H]2OC(CO)C3OC4(OC(C(N)CO)C(O)C(O)C4O)O[C@@H]3[C@H]2O)C1O (some centres not stated) | inactive
7 | CC(=O)N[C@@H]1C(O)OC(CO)C(O)C1O (some centres not stated) | inactive
8 | CCC(CCC(C)C1CCC2C3CC=C4CC(O)CC[C@@]4(C)C3CC[C@@]12C)C(C)C (some centres not stated) | inactive
9 | O=C1OC(CO)C(O)C(O)C1O (configuration not stated) | inactive
10 | COc1ccc(CC(N)C(=O)NC2C(CO)OC(n3cnc4c(N(C)C)ncnc43)C2O)cc1 (configuration not stated) | 3.55 µM (active)
11 | CCCC(=O)O[C@]1(C(=O)CO)CCC2[C@@H]3CCC4=CC(=O)CC[C@]4(C)C3C(O)C[C@]21C (some centres not stated) | inactive
12 | COC(=O)C(Cc1ccccc1)NC(=O)C(N)CC(=O)O (stereo not drawn) (H-Asp-Phe-OMe; configuration not given here) | inactive
13 | CC[C@@]12CCCN3CCc4c(n(c5ccccc45)[C@](O)(C(=O)OC)C1)C32 (some centres not stated) | inactive
14 | CC1(C)SC2C(N3C(=O)C(c4ccccc4)NC3(C)C)C(=O)N2C1C(=O)O (configuration not stated) | inactive
15 | CC1CCC(C(C)C)C(=O)C1 (configuration not stated) | inactive
16 | CC(=O)N[C@H](CC(C)C)C(=O)O | inactive
17 | CC(C)C1CCC(C(=O)NC(Cc2ccccc2)C(=O)O)CC1 (configuration not stated) | inactive
18 | COc1ccc2cc(C(C)CO)ccc2c1 (configuration not stated) | inactive
19 | CNC1C(OC2C(O[C@@H]3C(O)C(O)[C@@H](N=C(N)N)C(O)C3N=C(N)N)OC(C)[C@@]2(O)CO)OC(CO)C(O)C1O (some centres not stated) | inactive
20 | CC1C2CCC3C4CC=C5CC(N(C)C)CC[C@@]5(C)C4CC[C@@]32CN1C (some centres not stated) | inactive
21 | C[C@]12C=CC(=O)C=C1CCC1C2C(O)C[C@]2(C)C1CC[C@]2(O)C(=O)CO (some centres not stated) | inactive
22 | COc1ccc2c(c1)N(C[C@@H](C)CN(C)C)c1ccccc1S2 | inactive
23 | CCOC(=O)C1=CC(OC(CC)CC)C(NC(C)=O)C(N)C1 (configuration not stated) | inactive
24 | CN(C)CCc1c[nH]c2ccc(CC3COC(=O)N3)cc12 (configuration not stated) | inactive
25 | NCC1CCC(N)C(O[C@@H]2C(O)[C@H](O[C@H]3OC(CO)C(O)C(N)C3O)[C@@H](N)C[C@H]2N)O1 (some centres not stated) | inactive
26 | OCC1O[C@H](OC2C(CO)O[C@@](O)(CO)C2O)C(O)C(O)C1O (some centres not stated) | inactive
27 | CC1(C)OC2CO[C@]3(COS(N)(=O)=O)OC(C)(C)OC3C2O1 (some centres not stated) | inactive
28 | CC(=O)OC1CCC2C3CCc4cc(O)ccc4C3CCC12C (configuration not stated) | inactive
29 | CN(C)CCCOC1C(C(O)CO)OC2OC(C)(C)O[C@@H]21 (some centres not stated) | inactive
30 | COc1cc(C2c3cc4c(cc3C(O[C@@H]3OC5COC(c6cccs6)OC5C(O)C3O)C3COC(=O)C23)OCO4)cc(OC)c1O (some centres not stated) | 4.47 µM (active)

What follows are molecules tested on N140 in the same assay as above. Details: P. falciparum in erythrocytes, SYBR Green DNA, 72 h; series mostly up to 12.8 µM.
In short: as §1

Row | SMILES | Potency
31 | CCC(C)C(=O)OC1CCC=C2C=CC(C)C(CCC3CC(O)CC(=O)O3)[C@@H]21 (some centres not stated) | inactive
32 | C[C@]1(c2ccccc2)OC(C(=O)O)=CC1=O | inactive
33 | OCC1OC([S-])[C@H](O)C(O)C1O.[Au+] (some centres not stated) | inactive
34 | COC(=O)N/N=C/C1=C[N+](=O)c2ccccc2[N+]1=O | inactive
35 | CN1CC(=O)N=C1N | inactive
36 | CNC1CC(N)[C@H](O)[C@@H](O[C@@H]2OC(CO)C3OC4(OC(C(N)CO)C(O)C(O)C4O)O[C@@H]3[C@H]2O)C1O (some centres not stated) | inactive
37 | COC1C=CO[C@@]2(C)Oc3c(C)c(O)c4c(O)c(c(C=NN5CCN(C)CC5)c(O)c4c3C2=O)NC(=O)/C(C)=C\C=CC(C)C(O)[C@@H](C)C(O)C(C)[C@H](OC(C)=O)C1C (some centres not stated) | 199 nM (active)
38 | CC(=O)N[C@@H]1C(O)OC(CO)C(O)C1O (some centres not stated) | inactive
39 | CCC(CCC(C)C1CCC2C3CC=C4CC(O)CC[C@@]4(C)C3CC[C@@]12C)C(C)C (some centres not stated) | inactive
40 | O=C1OC(CO)C(O)C(O)C1O (configuration not stated) | inactive
41 | COc1ccc(CC(N)C(=O)NC2C(CO)OC(n3cnc4c(N(C)C)ncnc43)C2O)cc1 (configuration not stated) | 631 nM (active)
42 | CCCC(=O)O[C@]1(C(=O)CO)CCC2[C@@H]3CCC4=CC(=O)CC[C@]4(C)C3C(O)C[C@]21C (some centres not stated) | inactive
43 | COC(=O)C(Cc1ccccc1)NC(=O)C(N)CC(=O)O (stereo not drawn) (H-Asp-Phe-OMe; configuration not given here) | inactive
44 | CC[C@@]12CCCN3CCc4c(n(c5ccccc45)[C@](O)(C(=O)OC)C1)C32 (some centres not stated) | inactive
45 | CC1(C)SC2C(N3C(=O)C(c4ccccc4)NC3(C)C)C(=O)N2C1C(=O)O (configuration not stated) | inactive
46 | CC1CCC(C(C)C)C(=O)C1 (configuration not stated) | inactive

Row | SMILES | Potency
47 | CC(=O)N[C@H](CC(C)C)C(=O)O | inactive
48 | CC(C)C1CCC(C(=O)NC(Cc2ccccc2)C(=O)O)CC1 (configuration not stated) | inactive
49 | COc1ccc2cc(C(C)CO)ccc2c1 (configuration not stated) | inactive
50 | COc1ccc2cc1Oc1ccc(cc1)CC1c3c(cc4c(c3Oc3cc5c(cc3OC)CCN(C)C5C2)OCO4)CCN1C (configuration not stated) | 3160 nM (active)
51 | CNC1C(OC2C(O[C@@H]3C(O)C(O)[C@@H](N=C(N)N)C(O)C3N=C(N)N)OC(C)[C@@]2(O)CO)OC(CO)C(O)C1O (some centres not stated) | inactive
52 | CC1C2CCC3C4CC=C5CC(N(C)C)CC[C@@]5(C)C4CC[C@@]32CN1C (some centres not stated) | inactive
53 | C[C@]12C=CC(=O)C=C1CCC1C2C(O)C[C@]2(C)C1CC[C@]2(O)C(=O)CO (some centres not stated) | inactive
54 | COc1ccc2c(c1)N(C[C@@H](C)CN(C)C)c1ccccc1S2 | inactive
55 | CCOC(=O)C1=CC(OC(CC)CC)C(NC(C)=O)C(N)C1 (configuration not stated) | inactive
56 | CN(C)CCc1c[nH]c2ccc(CC3COC(=O)N3)cc12 (configuration not stated) | inactive
57 | NCC1CCC(N)C(O[C@@H]2C(O)[C@H](O[C@H]3OC(CO)C(O)C(N)C3O)[C@@H](N)C[C@H]2N)O1 (some centres not stated) | inactive
58 | OCC1O[C@H](OC2C(CO)O[C@@](O)(CO)C2O)C(O)C(O)C1O (some centres not stated) | inactive
59 | CC1(C)OC2CO[C@]3(COS(N)(=O)=O)OC(C)(C)OC3C2O1 (some centres not stated) | inactive
60 | CC(=O)OC1CCC2C3CCc4cc(O)ccc4C3CCC12C (configuration not stated) | inactive
61 | CN(C)CCCOC1C(C(O)CO)OC2OC(C)(C)O[C@@H]21 (some centres not stated) | inactive
62 | COc1cc(C2c3cc4c(cc3C(O[C@@H]3OC5COC(c6cccs6)OC5C(O)C3O)C3COC(=O)C23)OCO4)cc(OC)c1O (some centres not stated) | 1000 nM (active)
